Measured values published in the supplement of paper PMC10849652.
The full data set covers some 8,800 targets. This sample favours those with a hit. About 0.5% of all pairs of compound and target were hits. Values without a mark were called inactive.

Key:
Experiment in all cases: log2 fold change, soluble protein after heating vs DMSO (PISA); higher = thermal stabilisation; K562 lysate, 10 uM; active = over 0.2 and 3.5 SD of the protein, either way, in both replicates (recomputed)
nilotinib = compound: Cc1cn(-c2cc(NC(=O)c3ccc(C)c(Nc4nccc(-c5cccnc5)n4)c3)cc(C(F)(F)F)c2)cn1 [nilotinib]
Procedure, shortened: (§1)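 Values give the log-two fold change in thermal stability against solvent controls, from duplicates. Crude K562 extract at 1 mg/mL protein, made by dounce homogenisation in PBS pH 7.4 with 1 mM MgCl2, was treated with 10 μM compound for 30 min. After 3 min heating across 48°C-58°C, aliquots were pooled, adjusted to 0.5% NP-40 at 4°C and centrifuged at 21,000xg for 90 min. The supernatant was measured by TMTpro 16plex LC-MS/MS with channel sums equalised.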

[1] = compound: Cc1nc(Nc2n[nH]c3c2CN(C(=O)N[C@H](CN(C)C)c2ccccc2)C3(C)C)c2sccc2n1
Procedure, shortened: as §1

dasatinib = compound: Cc1nc(Nc2ncc(C(=O)Nc3c(C)cccc3Cl)s2)cc(N2CCN(CCO)CC2)n1 [dasatinib]
Procedure, shortened: as §1

[2] = compound: Cc1ncc(-c2ccnc(Nc3ccc(S(C)(=O)=O)cc3)n2)n1C(C)C
Procedure, shortened: as §1

[3] = compound: Cn1cc(-c2ccc3c(c2)CCN3C(=O)Cc2cccc(C(F)(F)F)c2)c2c(N)ncnc21
Procedure, shortened: as §1

quisinostat = compound: Cn1cc(CNCC2CCN(c3ncc(C(=O)NO)cn3)CC2)c2ccccc21 [quisinostat]
Procedure, shortened: as §1

tipifarnib = compound: Cn1cncc1[C@@](N)(c1ccc(Cl)cc1)c1ccc2c(c1)c(-c1cccc(Cl)c1)cc(=O)n2C [tipifarnib]
Procedure, shortened: as §1

[4] = compound: NC(=O)Nc1cc(-c2cccc(F)c2)sc1C(=O)N[C@H]1CCCNC1
Procedure, shortened: as §1

[5] = compound: NC(=O)c1cnc(N[C@@H]2CCCC[C@@H]2N)nc1Nc1cccc(-n2nccn2)c1
Procedure, shortened: as §1

[6] = compound: NC1(c2ccc(-c3nc4ccn5c(=O)[nH]nc5c4cc3-c3ccccc3)cc2)CCC1
Procedure, shortened: as §1

Sequence of UniProt Q9NS87 (Q9NS87 whole entry, looked up): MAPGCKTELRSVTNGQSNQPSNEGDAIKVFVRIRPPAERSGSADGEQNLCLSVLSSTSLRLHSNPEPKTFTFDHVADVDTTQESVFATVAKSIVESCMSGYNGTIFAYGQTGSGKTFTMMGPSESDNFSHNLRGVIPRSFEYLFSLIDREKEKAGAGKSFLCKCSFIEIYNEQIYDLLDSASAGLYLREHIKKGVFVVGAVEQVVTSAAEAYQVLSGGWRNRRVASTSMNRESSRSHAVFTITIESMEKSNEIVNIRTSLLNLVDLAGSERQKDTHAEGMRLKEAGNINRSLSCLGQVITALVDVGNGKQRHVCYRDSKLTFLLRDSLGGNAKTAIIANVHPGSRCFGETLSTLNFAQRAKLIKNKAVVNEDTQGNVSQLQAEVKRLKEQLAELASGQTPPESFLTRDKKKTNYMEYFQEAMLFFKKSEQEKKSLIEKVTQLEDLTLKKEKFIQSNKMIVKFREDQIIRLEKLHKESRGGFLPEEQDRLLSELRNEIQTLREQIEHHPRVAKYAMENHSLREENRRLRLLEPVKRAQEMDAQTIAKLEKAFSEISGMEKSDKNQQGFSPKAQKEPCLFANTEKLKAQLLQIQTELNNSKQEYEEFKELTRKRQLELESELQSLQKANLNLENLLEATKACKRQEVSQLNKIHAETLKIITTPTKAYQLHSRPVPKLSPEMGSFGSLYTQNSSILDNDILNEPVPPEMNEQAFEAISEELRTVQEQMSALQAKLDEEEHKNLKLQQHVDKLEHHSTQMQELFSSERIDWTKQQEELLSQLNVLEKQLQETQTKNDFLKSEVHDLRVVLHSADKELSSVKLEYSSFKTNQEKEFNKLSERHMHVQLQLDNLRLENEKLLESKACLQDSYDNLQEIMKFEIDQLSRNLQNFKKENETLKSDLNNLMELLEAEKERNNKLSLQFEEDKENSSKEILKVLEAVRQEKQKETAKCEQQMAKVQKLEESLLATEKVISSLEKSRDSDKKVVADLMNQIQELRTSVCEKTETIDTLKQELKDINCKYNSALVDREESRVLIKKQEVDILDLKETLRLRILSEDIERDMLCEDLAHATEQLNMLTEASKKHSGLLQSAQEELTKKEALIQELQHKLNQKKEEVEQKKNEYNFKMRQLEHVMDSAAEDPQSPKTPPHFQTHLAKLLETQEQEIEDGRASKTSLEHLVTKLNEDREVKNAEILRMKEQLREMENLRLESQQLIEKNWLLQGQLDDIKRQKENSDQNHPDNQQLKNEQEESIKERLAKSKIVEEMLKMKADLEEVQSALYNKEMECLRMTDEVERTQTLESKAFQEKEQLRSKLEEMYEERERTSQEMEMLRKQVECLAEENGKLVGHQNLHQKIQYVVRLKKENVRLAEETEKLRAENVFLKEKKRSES
Sequence of UniProt Q6ZRQ5 (Q6ZRQ5 whole entry, looked up): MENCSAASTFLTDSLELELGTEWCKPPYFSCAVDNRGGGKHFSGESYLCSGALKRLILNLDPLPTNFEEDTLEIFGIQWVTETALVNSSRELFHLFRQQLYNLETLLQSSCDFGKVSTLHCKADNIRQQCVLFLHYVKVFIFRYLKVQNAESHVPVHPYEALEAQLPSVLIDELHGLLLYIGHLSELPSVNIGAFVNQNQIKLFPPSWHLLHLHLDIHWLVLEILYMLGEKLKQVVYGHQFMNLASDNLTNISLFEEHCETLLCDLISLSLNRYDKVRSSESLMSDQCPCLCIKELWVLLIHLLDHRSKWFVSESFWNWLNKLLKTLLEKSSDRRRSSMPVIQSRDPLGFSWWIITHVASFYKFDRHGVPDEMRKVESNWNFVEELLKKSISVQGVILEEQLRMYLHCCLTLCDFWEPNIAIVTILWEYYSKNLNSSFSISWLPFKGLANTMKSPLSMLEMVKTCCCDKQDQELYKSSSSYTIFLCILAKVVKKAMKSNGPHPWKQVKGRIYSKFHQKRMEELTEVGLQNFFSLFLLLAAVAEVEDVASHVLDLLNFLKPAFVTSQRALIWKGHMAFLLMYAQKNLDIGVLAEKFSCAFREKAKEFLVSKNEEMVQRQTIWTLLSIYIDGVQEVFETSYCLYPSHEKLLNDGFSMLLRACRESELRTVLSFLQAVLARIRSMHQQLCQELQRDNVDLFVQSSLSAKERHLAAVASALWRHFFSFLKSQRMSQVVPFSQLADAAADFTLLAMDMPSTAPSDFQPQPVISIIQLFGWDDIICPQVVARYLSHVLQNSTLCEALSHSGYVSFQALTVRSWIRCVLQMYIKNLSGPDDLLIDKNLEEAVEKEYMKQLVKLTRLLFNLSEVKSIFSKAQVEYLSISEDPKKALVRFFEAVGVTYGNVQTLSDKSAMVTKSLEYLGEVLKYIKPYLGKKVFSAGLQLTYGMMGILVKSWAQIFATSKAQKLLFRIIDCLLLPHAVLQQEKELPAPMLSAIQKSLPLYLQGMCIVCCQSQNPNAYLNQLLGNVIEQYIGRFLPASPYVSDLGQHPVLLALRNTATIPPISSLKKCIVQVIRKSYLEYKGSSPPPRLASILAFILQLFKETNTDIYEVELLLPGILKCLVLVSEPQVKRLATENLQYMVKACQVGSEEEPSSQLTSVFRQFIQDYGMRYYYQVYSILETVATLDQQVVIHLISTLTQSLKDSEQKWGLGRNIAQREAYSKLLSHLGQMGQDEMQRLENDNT
Sequence of UniProt Q9H089 (Q9H089 whole entry, looked up): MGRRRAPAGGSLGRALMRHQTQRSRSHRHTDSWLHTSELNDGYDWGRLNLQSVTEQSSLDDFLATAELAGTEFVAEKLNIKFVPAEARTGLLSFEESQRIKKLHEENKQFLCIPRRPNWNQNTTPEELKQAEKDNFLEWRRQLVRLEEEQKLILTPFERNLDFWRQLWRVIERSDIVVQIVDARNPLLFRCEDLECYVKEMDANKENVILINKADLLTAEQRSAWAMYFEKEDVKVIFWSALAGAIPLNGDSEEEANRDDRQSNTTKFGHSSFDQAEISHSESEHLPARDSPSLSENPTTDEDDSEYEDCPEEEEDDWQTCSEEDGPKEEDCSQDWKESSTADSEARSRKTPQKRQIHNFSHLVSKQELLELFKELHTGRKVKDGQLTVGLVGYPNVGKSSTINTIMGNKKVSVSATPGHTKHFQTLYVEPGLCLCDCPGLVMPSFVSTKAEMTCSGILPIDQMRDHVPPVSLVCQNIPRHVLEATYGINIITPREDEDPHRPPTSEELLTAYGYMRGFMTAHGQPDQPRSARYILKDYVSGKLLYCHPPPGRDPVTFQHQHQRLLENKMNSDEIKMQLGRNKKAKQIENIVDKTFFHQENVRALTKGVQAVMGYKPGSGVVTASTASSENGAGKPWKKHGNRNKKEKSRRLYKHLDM
Sequence of UniProt Q71SY5 (Q71SY5 whole entry, looked up): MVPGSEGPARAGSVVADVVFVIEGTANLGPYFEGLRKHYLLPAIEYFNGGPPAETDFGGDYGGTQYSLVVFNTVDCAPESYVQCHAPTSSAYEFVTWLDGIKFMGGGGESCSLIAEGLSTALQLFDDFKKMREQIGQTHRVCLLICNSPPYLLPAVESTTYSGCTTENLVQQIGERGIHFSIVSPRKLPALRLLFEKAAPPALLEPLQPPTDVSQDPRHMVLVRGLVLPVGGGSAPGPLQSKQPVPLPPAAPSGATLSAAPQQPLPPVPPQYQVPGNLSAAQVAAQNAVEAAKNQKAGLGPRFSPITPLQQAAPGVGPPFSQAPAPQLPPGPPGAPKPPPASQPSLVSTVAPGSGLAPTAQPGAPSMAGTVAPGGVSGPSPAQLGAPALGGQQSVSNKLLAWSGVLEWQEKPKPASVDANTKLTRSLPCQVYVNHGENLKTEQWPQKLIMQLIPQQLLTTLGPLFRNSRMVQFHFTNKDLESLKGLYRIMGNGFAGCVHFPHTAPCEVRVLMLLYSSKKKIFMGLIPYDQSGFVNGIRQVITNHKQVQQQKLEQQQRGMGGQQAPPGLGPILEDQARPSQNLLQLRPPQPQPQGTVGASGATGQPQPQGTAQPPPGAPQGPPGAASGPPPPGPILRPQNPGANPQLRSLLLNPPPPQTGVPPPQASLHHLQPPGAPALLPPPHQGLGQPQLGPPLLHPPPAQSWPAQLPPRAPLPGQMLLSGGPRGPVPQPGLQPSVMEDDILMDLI
Sequence of UniProt P48059 (P48059 whole entry, looked up): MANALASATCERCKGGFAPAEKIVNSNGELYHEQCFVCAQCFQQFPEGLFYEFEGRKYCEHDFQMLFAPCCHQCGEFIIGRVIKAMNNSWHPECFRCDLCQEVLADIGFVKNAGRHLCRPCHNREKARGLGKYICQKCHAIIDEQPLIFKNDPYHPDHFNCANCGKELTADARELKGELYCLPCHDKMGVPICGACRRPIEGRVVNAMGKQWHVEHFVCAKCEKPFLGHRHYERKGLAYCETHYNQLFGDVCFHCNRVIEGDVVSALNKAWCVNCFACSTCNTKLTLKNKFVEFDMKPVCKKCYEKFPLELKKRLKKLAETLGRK
Sequence of UniProt Q9BVC4 (Q9BVC4 whole entry, looked up): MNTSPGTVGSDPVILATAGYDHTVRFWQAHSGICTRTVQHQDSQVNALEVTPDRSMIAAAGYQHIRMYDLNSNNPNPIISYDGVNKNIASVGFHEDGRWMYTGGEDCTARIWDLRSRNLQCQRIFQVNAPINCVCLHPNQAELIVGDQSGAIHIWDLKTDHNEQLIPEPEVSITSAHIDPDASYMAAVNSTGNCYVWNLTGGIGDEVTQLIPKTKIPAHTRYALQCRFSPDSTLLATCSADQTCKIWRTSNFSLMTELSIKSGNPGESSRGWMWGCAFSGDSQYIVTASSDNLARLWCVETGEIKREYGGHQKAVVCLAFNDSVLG
Sequence of UniProt Q9H6V9 (Q9H6V9 whole entry, looked up): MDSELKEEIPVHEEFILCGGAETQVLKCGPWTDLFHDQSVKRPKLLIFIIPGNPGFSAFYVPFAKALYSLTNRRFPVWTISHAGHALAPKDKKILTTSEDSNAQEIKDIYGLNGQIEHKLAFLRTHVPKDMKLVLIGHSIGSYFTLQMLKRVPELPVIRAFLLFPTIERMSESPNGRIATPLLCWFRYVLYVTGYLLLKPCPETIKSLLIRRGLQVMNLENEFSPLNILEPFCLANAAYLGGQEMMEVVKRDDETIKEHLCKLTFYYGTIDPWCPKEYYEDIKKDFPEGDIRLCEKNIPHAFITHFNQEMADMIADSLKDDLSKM

| Target | log2 fold change (nilotinib) | log2 fold change [1] | log2 fold change (dasatinib) | log2 fold change [2] | log2 fold change [3] | log2 fold change (quisinostat) | log2 fold change (tipifarnib) | log2 fold change [4] | log2 fold change [5] | log2 fold change [6] |
| --- | --- | --- | --- | --- | --- | --- | --- | --- | --- | --- |
| MAN2B2 (UniProt Q9Y2E5) | -0.039 | -0.173 | 0.051 | -0.004 | 0.011 | -0.033 | -0.041 | 0.04 | 0.038 | 0.033 |
| LIMK1 (UniProt P53667) | -0.315 | 0.008 | 0.4 | 0.031 | 0.146 | -0.145 | 0.102 | 0.126 | 0.118 | – |
| MED25 isoform 3 (UniProt Q71SY5) | 0.132 | 0.026 | -0.039 | 0.097 | -0.017 | -0.008 | -0.024 | 0.029 | -0.013 | -0.073 |
| MAPK14 (UniProt Q16539) | 0.563 | 0.038 | 0.984 (active) | 0.069 | -0.029 | -0.025 | -0.137 | -0.012 | -0.005 | -0.042 |
| LYAR (UniProt Q9NX58) | 0.01 | -0.021 | 0.002 | 0.005 | 0.014 | 0.003 | 0 | -0.002 | -0.016 | -0.012 |
| MAP7D3 (UniProt Q8IWC1) | -0.012 | -0.01 | 0.03 | -0.037 | 0.029 | -0.101 | 0.014 | 0.003 | -0.016 | 0.005 |
| MITD1 (UniProt Q8WV92) | -0.022 | 0.089 | 0.011 | -0.09 | 0.027 | 0.027 | 0.022 | 0.03 | 0.07 | -0.047 |
| LAS1L (UniProt Q9Y4W2) | -0.019 | 0.008 | 0.025 | 0.029 | -0.019 | -0.083 | -0.013 | 0.033 | 0.044 | -0.024 |
| KIFC1 (UniProt Q9BW19) | -0.008 | 0.003 | -0.031 | -0.002 | 0.034 | -0.055 | 0.006 | 0.001 | -0.024 | -0.025 |
| MCMBP isoform 2 (UniProt Q9BTE3) | 0.152 | -0.039 | 0.099 | -0.144 | -0.099 | -0.076 | 0.066 | -0.041 | 0.082 | -0.118 |
| LZTS1 (UniProt Q9Y250) | -0.13 | 0.023 | 0.056 | 0.167 | -0.266 | -1.06 (active) | 0.087 | 0.186 | -0.02 | -0.297 |
| KIF15 (UniProt Q9NS87) | -0.038 | -0.003 | -0.03 | 0.052 | 0.044 | -0.058 | 0.008 | 0.003 | 0.011 | 0 |
| LDAH isoform 2 (UniProt Q9H6V9) | -0.062 | 0.023 | -0.071 | -0.003 | 0.017 | -0.022 | -0.077 | 0.037 | -0.009 | 0.307 (active) |
| LSG1 (UniProt Q9H089) | 0.003 | 0.015 | 0.102 | 0.026 | 0.137 | -0.091 | -0.004 | 0.115 | -0.014 | 0.032 |
| MMS22L (UniProt Q6ZRQ5) | 0.033 | 0 | 0.026 | -0.015 | -0.007 | -0.086 | -0.013 | 0.041 | -0.03 | -0.06 |
| MAP2K1 (UniProt Q02750) | -0.02 | 0.107 | 0.296 (active) | 0.057 | -0.057 | -0.064 | -0.037 | 0.4 (active) | 0.033 | -0.02 |
| MICB, A0A140T979 | -0.044 | 0.042 | 0.024 | 0.033 | -0.055 | -0.06 | -0.025 | -0.004 | 0.491 | 0.21 |
| MON2 isoform 5 (UniProt Q7Z3U7) | -0.006 | -0.021 | -0.072 | 0.018 | 0.039 | -0.074 | -0.004 | 0.021 | 0.005 | -0.003 |
| MED16 (UniProt Q9Y2X0) | -0.019 | 0.01 | -0.026 | 0.023 | -0.016 | -0.01 | 0.008 | -0.013 | 0.023 | -0.047 |
| MIPEP (UniProt Q99797) | 0.002 | 0.024 | 0.005 | -0.008 | 0.031 | 0.45 (active) | 0.033 | -0.016 | 0.01 | 0.054 |
| MRPL27 (UniProt Q9P0M9) | -0.112 | 0.027 | 0.089 | -0.039 | 0.091 | -0.012 | 0.015 | -0.006 | 0.072 | -0.064 |
| LIMS1 isoform 3 (UniProt P48059) | 0.076 | 0.035 | 0.017 | 0.104 | 0.018 | 0.255 (active) | 0.002 | -0.065 | -0.007 | 0.001 |
| KPNA4 (UniProt O00629) | -0.013 | 0.006 | 0.063 | 0.018 | 0.003 | -0.088 | -0.033 | -0.012 | 0 | -0.058 |
| MLST8 (UniProt Q9BVC4) | -0.011 | -0.006 | 0.046 | 0.079 | -0.041 | -0.058 | 0.076 | 0.043 | -0.065 | -0.067 |
| KIF2A isoform 4 (UniProt O00139) | 0.021 | -0.015 | -0.022 | -0.02 | 0.042 | -0.005 | 0.015 | 0.021 | 0.017 | 0.006 |
| MORC2 (UniProt Q9Y6X9) | -0.012 | -0.02 | -0.046 | 0.006 | 0.051 | -0.05 | 0.024 | 0.049 | 0.028 | -0.001 |
| MRPL10 isoform 2 (UniProt Q7Z7H8) | 0.009 | 0.016 | -0.019 | 0.025 | 0.054 | -0.22 | -0.017 | 0.015 | 0.024 | -0.011 |
| MAD2L1BP isoform 3 (UniProt Q15013) | -0.028 | 0.108 | 0.016 | -0.007 | -0.026 | -0.066 | 0.018 | -0.019 | 0.048 | -0.056 |
| MAP1S (UniProt Q66K74) | 0.007 | -0.022 | -0.007 | -0.009 | 0.009 | -0.006 | 0.02 | 0.026 | 0 | 0 |
| MGST3 (UniProt O14880) | 0.024 | 0.016 | 0.029 | -0.019 | -0.062 | 0.016 | -0.014 | 0.009 | -0.013 | -0.031 |
